Laboratory results from PubChem BioAssay (NCI).
Compounds without any hit were thinned out: in the full panel of roughly 83,000, 20% have a hit.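 Testing used 96-well plates and a 48-hour single-concentration exposure. Example: -40 means 40% of the starting cells died.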 Unmarked numbers belong to inactive results. Calls of active or inactive are those of the source. The calls were made as follows: active = growth percent below 10; inactive = the rest.

Each compound was assayed on KM12 colon (assay: NCI-60 one-dose screen, 48 h (100 = growth as untreated, 0 = no growth, -100 = all killed)). Conditions: 10 µM.

Row | Structure (SMILES) | growth
1 | O=C(CCl)Nc1ccc2c(c1)C(=O)c1ccc(NC(=O)CCl)cc1C2=O | -72.2% (active)
2 | N#C/C(=C\c1cc(O)c(O)c(O)c1)C(N)=O | 103%
3 | CC(=O)OCCO | 108%
4 | O=C(NCc1ccco1)Nc1c(Cl)cc(Cl)cc1Cl | 104%
5 | O=C(O)CCCCNC(=O)c1ccccc1 | 99%
6 | S=c1[nH]ccn1-c1ccccc1Cl | 104%
7 | CN(C)c1ccc2oc(=O)c3ccccc3c2c1 | 90.9%
8 | CCOC(=O)C(O)C(O)C(=O)OCC (stereo not drawn) | 102%
9 | O=C(O)C(Cc1ccccc1)C(=O)O | 107%
10 | N#CCCN(CCCN1CCOCC1)CN1C(=O)c2ccccc2C1=O | 112%
11 | CCCCCCCCO | 108%
12 | CC1OC(Oc2c(-c3ccc(O)c(O)c3)oc3cc(O)cc(O)c3c2=O)C(O)C(O)C1O (stereo not drawn) | 102%
13 | CC(=Nc1ccccc1)C1=C(O)C(Cc2cccc(F)c2)NC1=O (stereo not drawn) | -3.04% (active)
14 | CCCC(=O)c1cc(C)ccc1OC | 110%
15 | O=C(CS)Nc1ccc2ccccc2c1 | 102%
16 | CCCC1(c2ccccc2)NC(=O)NC1=O (stereo not drawn) | 110%
17 | CNS(=O)(=O)c1ccc(Cl)c(Cl)c1 | 108%
18 | CC1CC(O)CC(C)(C)C1 (stereo not drawn) | 90.3%
19 | Cc1cc(N)c(S(=O)(=O)O)c(N)c1 | 107%

Row | Structure (SMILES) | growth
20 | O=C(O)C(c1ccccc1)C(O)c1ccccc1 (stereo not drawn) | 108%
21 | COC1=CC(=O)c2nc(Cl)ccc2C1=O | 91.3%
22 | O=C1c2ccccc2C(=O)c2c1ccc(C(=O)O)c2[N+](=O)[O-] | 101%
23 | CSC(=N\N=C\c1ccc(N(C)C)cc1)/N=C/N(C)C | 110%
24 | CC(C)=CC(=O)OC(=O)C=C(C)C | 102%
25 | O=S(=O)(O)c1ccc(Cl)c(Cl)c1 | 111%
26 | COC(=O)Nc1cccc(Cl)c1OC | 111%
27 | CCOC(=O)c1coc(C(=O)OCC)c1C(=O)OCC | 106%
28 | COc1cc(C(=O)N/N=C/c2cccc([N+](=O)[O-])c2)cc(OC)c1OC | 19%
29 | N#CCCc1ccc(O)cc1 | 114%
30 | CCOC(=O)c1ccc(NC(=S)P(=O)(c2ccccc2)c2ccccc2)cc1 | 96.2%
31 | Clc1ccc(-c2n[nH]c3c2Cc2ccccc2-3)cc1Cl | 102%
32 | COc1cccc(Sc2ccc([N+](=O)[O-])c3no[n+]([O-])c23)c1 | 92.3%
33 | CC(C)COC(=O)COC(=O)OCCOCCOC(=O)OCC(=O)OCC(C)C | 104%
34 | CC(=O)Cc1ccc(-c2ccccc2)cc1 | 101%
35 | CCOc1ccc2[nH]c(=S)sc2c1 | 116%
36 | CC1CC(O)C2C3(C)CCCC2(COC3=O)C12CCC1(CCOC1=O)O2 (stereo not drawn) | 107%
37 | COc1ccc(OC)c(/C=C2\CCc3ccccc3C2=O)c1 | 22.8%
38 | Oc1ccccc1-c1nnco1 | 100%
